Source: PubChem (National Center for Advancing Translational Sciences (NCATS))
Marburg entry inh = qHTS for inhibitors of binding or entry into cells for Marburg Virus; AID 540276, 2011; hit rate 1.8% among 300,000; Potency, µM (titrated, usually from 37.8 µM), actives largely listed as inhibitors; Marburg virus pseudotyped entry inhibition, cell reporter; calls by dose curve; tested in HEK293 cells
HCMV antiviral = qHTS Assay for inhibitors of the human cytomegalovirus (HCMV); activity change, negative = inhibition, % at 57.5 µM; hit rate 4.5% among 410,000; HFF cells, HCMV-luciferase reporter, 72 h; active compounds read low; in the data active = activity change below about -60%; inconclusive = no clear call, values can overlap the other calls; inactive = above about -39%
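Luciferase read-out from HCMV-luciferase-infected HFFs (MOI 1 PFU/cell) 72 h post infection at 37C; compounds added after 16 h cell attachment; activity normalized between buffer-only basal and Salinomycin (10uM) inhibitor controls.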
Lassa entry inh = qHTS for Inhibitors of binding or entry into cells for Lassa Virus; hit rate 1.2% among 300,000; Potency, µM (highest dose often 37.9 µM), actives largely listed as inhibitors; Lassa virus pseudotype entry inhibition, cell reporter; calls by dose curve; tested in HEK293 cells; note: nearly all actives have a fitted effect of over 50% in size
FMDV antiviral = High Throughput Screening for Foot and Mouth Disease Virus Antivirals; Potency, µM (top dose mostly 57.9 µM), usual class: inhibitors; FMDV antiviral cell-based qHTS; hit rate 1.2% among 410,000; calls by dose curve; tested in HEK293T cells; note: read-out not given here; nearly all actives have a fitted effect of over 45% in size
Large screens that a line does not name were inactive; ! = a repeat was not active. Sampled rows, rich in hits. Any-hit rate of the full collection: about 6.2%.

CCC1CCCCN1c1nc(-c2ccncc2)nc2ccccc12 (stereo unspecified)	Marburg entry inh 9.2µM, HCMV antiviral inconclusive, Lassa entry inh inconclusive, FMDV antiviral inconclusive
O=C(Nc1ccc(Cl)cc1)N1CCC(c2nc(-c3ccc(F)cc3)no2)CC1	HCMV antiviral -91
CCN(CC)c1cc(C)c2cc(NC(=O)c3ccccc3OC)ccc2n1	Marburg entry inh inconclusive, HCMV antiviral -60.2, Lassa entry inh inconclusive
O=C(O)c1ccc(CN2CCCCC2)o1	HCMV antiviral -68 (no result: FMDV antiviral)
Cn1c(=O)n(-c2cccc(Cl)c2)c(=O)c2sc3ccccc3c21	Marburg entry inh inconclusive
Cn1c(Cn2cnc3ccccc32)nnc1SCC(=O)CC(=O)Nc1ccccc1	none
Cc1ccc(C(O)(c2ccccc2)c2ccccc2C(C)N(C)C)c(C)c1 (stereo unspecified)	Marburg entry inh 5.8µM, HCMV antiviral inconclusive, Lassa entry inh 8.2µM (no result: FMDV antiviral)
Cc1ccc(CSc2nc3nc(C)cc(C)c3c(=O)[nH]2)cc1	Marburg entry inh inconclusive
FC(F)(F)c1cnc(-c2cnc(-c3ccncc3)nc2)c(Cl)c1	Marburg entry inh inconclusive
C=C(C)CNC(=S)NN=C1c2ccccc2-c2ccccc21	Marburg entry inh inconclusive, Lassa entry inh inconclusive (no result: HCMV antiviral)
Cc1cc(N2CCCCC2)n2ncc(-c3ccccc3)c2n1	Marburg entry inh inconclusive, Lassa entry inh 4.5µM, FMDV antiviral inconclusive
CC1(C)CC(CC(=O)NNc2nc(-c3ccccc3)cs2)C(=O)O1 (stereo unspecified)	Marburg entry inh 1.3µM
Cc1nn(C2CCS(=O)(=O)C2)c(Cl)c1/C=C/C(=O)OCC(=O)c1cc(C)n(-c2ccc(F)cc2)c1C (stereo unspecified)	Marburg entry inh inconclusive, HCMV antiviral -85.8, Lassa entry inh inconclusive, FMDV antiviral inconclusive
CN(C)S(=O)(=O)c1ccc(C(=O)Nc2nc(-c3cc4ccccc4o3)cs2)cc1	Marburg entry inh inconclusive, HCMV antiviral -69, Lassa entry inh inconclusive, FMDV antiviral inconclusive
N=c1ccn(Cc2c(Cl)cccc2Cl)cc1	Marburg entry inh inconclusive, HCMV antiviral -78
CCOc1ccccc1N1CCN(C(=O)CC(C)(C)C)CC1	Marburg entry inh inconclusive
CCC(C)NS(=O)(=O)c1ccc(NS(=O)(=O)c2ccccc2[N+](=O)[O-])cc1 (stereo unspecified)	none (no result: Marburg entry inh, Lassa entry inh)
CC(C)C1N=C2c3ccccc3N=C(SCC(=O)NCc3ccc(F)cc3)N2C1=O (stereo unspecified)	none (no result: Marburg entry inh)
COc1ccc(-c2csc3ncnc(N4CCN(Cc5ccccc5)CC4)c23)cc1	HCMV antiviral -89, FMDV antiviral 22µM
COc1ccccc1-c1noc(COC(=O)c2ccc(Br)o2)n1	none (no result: Marburg entry inh, Lassa entry inh)
COc1ccc(/C=N/NC(=O)c2ccn[nH]2)cc1COc1ccc([N+](=O)[O-])c(C)c1	HCMV antiviral inconclusive, Lassa entry inh inconclusive
CC(C)(C)N(NC(=O)Nc1ccc(Cl)c(Cl)c1)C(=O)c1ccccc1	Marburg entry inh inconclusive, HCMV antiviral -80, Lassa entry inh inconclusive, FMDV antiviral inconclusive
COc1cccc(C(NC(C)=O)c2ccc3cccnc3c2O)c1 (stereo unspecified)	Marburg entry inh inconclusive, HCMV antiviral -99, Lassa entry inh inconclusive
CN(C)CCCNC(=S)N(Cc1cccs1)Cc1cc2cc3c(cc2[nH]c1=O)OCCO3	Marburg entry inh 23µM, Lassa entry inh inconclusive
CC1CCCCN1S(=O)(=O)c1ccc(S(=O)(=O)N(Cc2ccccc2)Cc2ccco2)cc1 (stereo unspecified)	Marburg entry inh inconclusive, Lassa entry inh inconclusive (no result: FMDV antiviral)
CCCc1cc(-c2ccc(O)c(OCC)c2)c(C#N)c(N)n1	none
Cc1cc(C)nc(NC(N)=NCCc2ccccc2)n1	Marburg entry inh 7.1µM, HCMV antiviral -96, Lassa entry inh inconclusive, FMDV antiviral inconclusive
Cc1cccc(NC(=O)CSc2nnc(CNC(=O)c3ccc(S(=O)(=O)N(C)C)cc3)n2-c2ccccc2)c1	Marburg entry inh inconclusive, Lassa entry inh inconclusive
CC(C)C(=O)NNC(=O)CSc1ncnc2c1cnn2-c1ccccc1Cl	HCMV antiviral -65.1 (no result: Marburg entry inh, Lassa entry inh)
COc1ccc(OCC(O)CNCCOc2ccccc2OC)c(C(C)(C)C)c1 (stereo unspecified)	HCMV antiviral -67, FMDV antiviral inconclusive (no result: Marburg entry inh, Lassa entry inh)
COc1ccc(C(=O)N[C@H](C(=O)Nc2cccc(S(=O)(=O)N3CCOCC3)c2)C(C)C)cc1	none (no result: Marburg entry inh, Lassa entry inh)
CC1(C)CC(=O)C2=C(C1)NC(Nc1nc3ccccc3o1)=NC21CCCC1	Marburg entry inh inconclusive
CCC(C)Sc1ccc(-c2nc3cc(C)ccn3c2NC2CCCCC2)cc1 (stereo unspecified)	HCMV antiviral -102!, FMDV antiviral inconclusive (no result: Marburg entry inh, Lassa entry inh)
COC(=O)C1C(=O)C(C(=O)/C=C/c2ccco2)C(=O)CC1(C)C (stereo unspecified)	none (no result: Marburg entry inh, HCMV antiviral, Lassa entry inh)
CC(C)Cn1c(N)c(C(=O)COC(=O)c2ccccc2F)c(=O)n(C)c1=O	none
CNc1cncc(-c2cccc(OC)c2F)n1	none (no result: Marburg entry inh, Lassa entry inh)
Cc1ccn2c(Nc3ccccc3C)c(-c3ccncc3)nc2c1	HCMV antiviral -66.6, FMDV antiviral inconclusive
CN(C)c1nc(SCCOC(=O)c2ccccc2)nc(N(C)C)n1	none
